Data taken from PubChem BioAssay (Tox21).
Where “and” joins values, the source holds several entries; their conditions need not be identical. Equal entries are not always repeated. Some structures have more than one record in an assay (separate samples or runs), and their calls can disagree. Calls of active or inactive are those of the source. Unless noted, the call rests on the fitted dose curve; in most records, active means well fitted curve in the direction sought with a large enough effect in the repeat runs; inconclusive means weak or mixed curves; inactive means no such curve, though single readings can be large; an effect the other way counts as inactive or inconclusive.

Tests used:
[1] = qHTS assay to identify small molecule antagonists of the glucocorticoid receptor (GR) signaling pathway - cell viability counter screen (AID 720693); further: nearly all actives have a fitted effect of over 55% in size
[2] = qHTS assay for identifying genotoxic compounds that show differential cytotoxicity against isogenic chicken DT40 cell lines with known DNA damage response pathways - wild type cell line (AID 743012); further: nearly all actives have a fitted effect of over 60% in size; further: potency means the concentration at half of the fitted maximal effect
Outline: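 Using parental DT40 (300 cells/well), compounds delivered in DMSO incubate 40 h at 37 C/5% CO2. CellTiter-Glo reagent then stands 30 min at room temperature, and luminescence gives cell viability.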

[3] = qHTS assay for identifying genotoxic compounds that show differential cytotoxicity against isogenic chicken DT40 cell lines with known DNA damage response pathways - Rev3 mutant cell line (AID 743014); further: nearly all actives have a fitted effect of over 55% in size; further: potency means the concentration at half of the fitted maximal effect
[4] = qHTS assay for identifying genotoxic compounds that show differential cytotoxicity against isogenic chicken DT40 cell lines with known DNA damage response pathways - Rad54/Ku70 mutant cell line (AID 743015); further: nearly all actives have a fitted effect of over 60% in size; further: potency means the concentration at half of the fitted maximal effect
[5] = qHTS assay to identify small molecule antagonists of the androgen receptor (AR) signaling pathway - cell viability counter screen (AID 743033; further: nearly all actives have a fitted effect of over 45% in size)
[6] = target: Androgen receptor (Homo sapiens) (UniProt P10275); test: qHTS assay to identify small molecule agonists of the androgen receptor (AR) signaling pathway (AID 743036; active means well fitted activation curve with a large enough effect in the signal ratio in the repeat runs, with a control signal flat, not every such curve was filed as active; inconclusive means weak or mixed curves, or effect the other way; inactive means no such curve, though single readings can be large or run the other way; the % refers to the signal ratio)
Outline: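 AR-UAS-bla HEK293 cells, plated 4 h before dosing, were treated with compound for 16 h at 37C. beta-Lactamase reporter read after 2 h with LiveBLAzer B/G FRET substrate at room temperature.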

[7] = qHTS assay to identify small molecule antagonists of the androgen receptor (AR) signaling pathway using the MDA cell line - cell viability counter screen (AID 743041; further: nearly all actives have a fitted effect of over 45% in size)
Outline: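 MDA-kb2 AR-luc cells (MMTV-luciferase, AR/GR responsive) treated with compounds plus R1881 agonist for 16 h at 37C. CellTiter-Fluor added at 15.5 h; fluorescence read after 30 min in the same wells.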

[8] = target: Androgen receptor (Homo sapiens) (UniProt P10275); test: qHTS assay to identify small molecule antagonists of the androgen receptor (AR) signaling pathway using the MDA cell line (AID 743042; further: nearly all actives have a fitted effect of over 55% in size)
Outline: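 MDA-kb2 breast carcinoma cells carrying MMTV-luciferase (AR/GR responsive) were co-treated with compounds and the agonist R1881 for 16 h at 37C. Inhibition read as ONE-Glo luminescence; CellTiter-Fluor fluorescence measured in parallel for cytotoxicity.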

[9] = qHTS assay to identify small molecule antagonists of the thyroid receptor (TR) signaling pathway (AID 743065); further: nearly all actives have a fitted effect of over 55% in size; further: potency means the concentration at half of the fitted maximal effect
Outline: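 GH3.TRE-Luc rat pituitary cells (two TREs driving luciferase) were dosed with compound, then stimulated with 1 nM T3 (final) for 23.5 h at 37 C. ONE-Glo luminescence was the read-out, with CellTiter-Fluor fluorescence as the cytotoxicity counter-screen.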

[10] = test system: thyroid hormone receptor (rat, GH3 cells); test: qHTS assay to identify small molecule agonists of the thyroid receptor (TR) signaling pathway (AID 743066; calls by dose curve)
[11] = qHTS assay to identify small molecule antagonists of the estrogen receptor alpha (ER-alpha) signaling pathway - cell viability counter screen (AID 743074; calls by dose curve;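 further: HEK293 cells carrying ER-alpha-UAS-bla reporter stimulated with 17beta-estradiol; nearly all actives have a fitted effect of over 45% in size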)
[12] = target: Estrogen receptor (Homo sapiens) (UniProt P03372); test: qHTS assay to identify small molecule agonists of the estrogen receptor alpha (ER-alpha) signaling pathway (AID 743075; calls by dose curve)
[13] = target: Estrogen receptor (Homo sapiens) (UniProt P03372); test: qHTS assay to identify small molecule agonists of the estrogen receptor alpha (ER-alpha) signaling pathway using the BG1 cell line (AID 743079); further: nearly all actives have a fitted effect of over 20% in size; further: potency means the concentration at half of the fitted maximal effect
[14] = qHTS assay to identify small molecule antagonists of the estrogen receptor alpha (ER-alpha) signaling pathway using the BG1 cell line (AID 743080; calls by dose curve;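 further: BG1 cells stimulated with 17beta-estradiol alongside compound; series mostly up to about 70 µM; nearly all actives have a fitted effect of over 25% in size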)
Outline: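 BG1-Luc-4E2 cells (endogenous full-length ER-alpha, stable 4×ERE-luciferase) were starved 5 days in phenol-red-free medium with 10% charcoal-stripped FBS, plated 24 h, then given compound plus 17beta-estradiol for 21.5 h at 37 C; ONE-Glo luminescence read after 30 min.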

[15] = qHTS assay to identify small molecule antagonists of the estrogen receptor alpha (ER-alpha) signaling pathway using the BG1 cell line - cell viability counter screen (AID 743081);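 further: compound given together with 17beta-estradiol as the ER stimulus; nearly all actives have a fitted effect of over 45% in size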; further: potency means the concentration at half of the fitted maximal effect
[16] = target: Aromatase (Homo sapiens) (UniProt P11511); test: qHTS assay to identify aromatase inhibitors (AID 743083)
[17] = qHTS assay to identify aromatase inhibitors - cell viability counter screen (AID 743084); further: potency means the concentration at half of the fitted maximal effect
[18] = qHTS assay to identify small molecule antagonists of the thyroid receptor (TR) signaling pathway - cell viability counter screen (AID 743064); further: nearly all actives have a fitted effect of over 50% in size; further: potency means the concentration at half of the fitted maximal effect
Outline: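 GH3.TRE-Luc rat pituitary cells dosed after 4 hr plating, co-stimulated with T3 at 1 nM final, incubated 23.5 h at 37 C. Viability measured in the same wells by CellTiter-Fluor fluorescence after 30 min further at 37 C.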

[19] = target: Estrogen receptor (Homo sapiens) (UniProt P03372); test: qHTS assay to identify small molecule antagonists of the estrogen receptor alpha (ER-alpha) signaling pathway (AID 743069; active means well fitted curve in the direction sought with a large enough effect in the signal ratio in the repeat runs, not every such curve was filed as active; inconclusive means weak or mixed curves, or effect the other way; inactive means no such curve, though single readings can be large or run the other way; the % refers to the signal ratio; further: potency means the concentration at half of the fitted maximal effect)
Outline: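 HEK293 ER-alpha-UAS-bla GripTite cells, held overnight in 2% charcoal-stripped FBS, 5,000 cells/well, preincubated 4 h, then compound plus 17beta-estradiol for 18 h at 37C. Beta-lactamase read by LiveBLAzer B/G FRET substrate, 2 h at room temperature.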
On the % scale 0 is the no-effect control and ±100 the full control effect.

Chain of Aromatase (Homo sapiens) (P11511 whole entry, looked up): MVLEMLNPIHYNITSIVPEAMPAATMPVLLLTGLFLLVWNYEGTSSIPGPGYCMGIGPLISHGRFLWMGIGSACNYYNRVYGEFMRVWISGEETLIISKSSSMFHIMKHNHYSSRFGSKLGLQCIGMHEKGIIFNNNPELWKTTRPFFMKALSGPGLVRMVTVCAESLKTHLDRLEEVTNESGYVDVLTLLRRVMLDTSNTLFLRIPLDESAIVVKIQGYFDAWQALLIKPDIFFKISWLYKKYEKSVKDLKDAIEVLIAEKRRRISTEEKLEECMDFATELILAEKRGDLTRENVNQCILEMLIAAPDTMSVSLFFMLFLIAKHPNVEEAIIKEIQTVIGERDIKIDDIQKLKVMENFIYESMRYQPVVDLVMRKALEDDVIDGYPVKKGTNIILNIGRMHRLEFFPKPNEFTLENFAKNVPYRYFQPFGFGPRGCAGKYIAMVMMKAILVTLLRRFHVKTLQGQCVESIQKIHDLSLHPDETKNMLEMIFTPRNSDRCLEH
Chain of Androgen receptor (Homo sapiens) (P10275 whole entry, looked up): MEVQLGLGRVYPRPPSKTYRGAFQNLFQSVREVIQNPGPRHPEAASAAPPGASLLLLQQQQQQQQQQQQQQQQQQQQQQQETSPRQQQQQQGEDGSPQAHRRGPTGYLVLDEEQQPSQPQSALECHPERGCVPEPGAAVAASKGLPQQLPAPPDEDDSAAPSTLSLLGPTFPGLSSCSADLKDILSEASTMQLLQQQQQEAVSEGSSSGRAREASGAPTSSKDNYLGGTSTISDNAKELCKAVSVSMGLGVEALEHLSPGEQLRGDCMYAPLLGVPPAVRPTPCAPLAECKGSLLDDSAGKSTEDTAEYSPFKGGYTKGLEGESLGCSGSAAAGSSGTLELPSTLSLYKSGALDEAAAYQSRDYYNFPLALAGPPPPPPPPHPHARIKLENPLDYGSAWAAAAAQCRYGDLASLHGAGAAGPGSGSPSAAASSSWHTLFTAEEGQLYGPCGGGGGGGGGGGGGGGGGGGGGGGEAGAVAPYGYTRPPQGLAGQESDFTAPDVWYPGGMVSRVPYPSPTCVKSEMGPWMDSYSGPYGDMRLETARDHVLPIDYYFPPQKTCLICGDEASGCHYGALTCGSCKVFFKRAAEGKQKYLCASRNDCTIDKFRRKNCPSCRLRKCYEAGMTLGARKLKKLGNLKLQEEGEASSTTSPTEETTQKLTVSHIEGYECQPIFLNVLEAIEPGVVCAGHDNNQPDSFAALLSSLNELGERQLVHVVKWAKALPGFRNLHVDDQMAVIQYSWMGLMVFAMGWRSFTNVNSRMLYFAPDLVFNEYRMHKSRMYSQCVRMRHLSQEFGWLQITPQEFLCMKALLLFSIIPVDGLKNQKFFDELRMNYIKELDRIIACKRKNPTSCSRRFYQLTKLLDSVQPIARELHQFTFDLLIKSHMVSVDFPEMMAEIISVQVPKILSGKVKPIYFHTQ
Chain of Estrogen receptor (Homo sapiens) (P03372 whole entry, looked up): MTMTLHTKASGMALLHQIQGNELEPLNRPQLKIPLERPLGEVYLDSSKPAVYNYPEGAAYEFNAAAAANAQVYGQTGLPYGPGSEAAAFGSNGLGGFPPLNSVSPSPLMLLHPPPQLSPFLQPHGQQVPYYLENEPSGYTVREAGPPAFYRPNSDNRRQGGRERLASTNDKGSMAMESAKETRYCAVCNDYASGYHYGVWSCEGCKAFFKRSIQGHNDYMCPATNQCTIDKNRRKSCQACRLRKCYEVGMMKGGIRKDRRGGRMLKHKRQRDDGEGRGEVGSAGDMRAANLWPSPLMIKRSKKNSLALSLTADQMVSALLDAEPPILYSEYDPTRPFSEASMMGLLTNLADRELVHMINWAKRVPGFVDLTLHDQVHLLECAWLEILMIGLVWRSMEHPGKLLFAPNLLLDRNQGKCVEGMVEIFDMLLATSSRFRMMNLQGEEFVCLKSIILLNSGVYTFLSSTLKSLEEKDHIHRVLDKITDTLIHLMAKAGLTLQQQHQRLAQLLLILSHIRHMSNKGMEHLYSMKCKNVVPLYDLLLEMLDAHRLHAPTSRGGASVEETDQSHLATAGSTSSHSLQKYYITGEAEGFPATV

NCc1ccccc1Sc1ccccc1CO
inactive: Potency [1] | Potency [5] | Potency [6] | Potency [7] | Potency [8] | Potency [9] | Potency [10] | Potency [11] | Potency [12] | Potency [13] | Potency [14] | Potency [15] | Potency [16] | Potency [17]
active: Potency [2] 21.1 µM | Potency [3] 5.96 µM | Potency [4] 29.8 µM

OCCN1CCN(CCCN2c3ccccc3C=Cc3ccccc32)CC1
inactive: Potency [1] | Potency [5] | Potency [7] | Potency [10] | Potency [11] | Potency [12] | Potency [13] | Potency [14] | Potency [16]
10.6 µM (active) and inactive: Potency [15]
29.8 µM (active) and inactive: Potency [17]
active: Potency [2] 5.96 µM and 13.3 µM | Potency [3] 1.68 µM and 15 µM | Potency [4] 8.41 µM and 26.6 µM | Potency [18] 6.68 µM and 7.5 µM | Potency [9] 11.9 µM and 26.6 µM

CC(C)(C)Cl
active: Potency [13] 64.4 µM
inactive: Potency [1] | Potency [2] | Potency [3] | Potency [4] | Potency [5] | Potency [7] | Potency [18] | Potency [9] | Potency [10] | Potency [19] | Potency [12] | Potency [14] | Potency [15] | Potency [16] | Potency [17]

Cc1ncc(CO)c(C=O)c1O
inactive: Potency [1] | Potency [2] | Potency [3] | Potency [4] | Potency [5] | Potency [7] | Potency [18] | Potency [9] | Potency [10] | Potency [19] | Potency [11] | Potency [12] | Potency [13] | Potency [14] | Potency [15] | Potency [16] | Potency [17]

C[C@@H](c1ncncc1F)C(O)(Cn1cncn1)c1ccc(F)cc1F (stereo not given in full)
inactive: Potency [1] | Potency [2] | Potency [3] | Potency [4] | Potency [5] | Potency [7] | Potency [8] | Potency [18] | Potency [9] | Potency [10] | Potency [12] | Potency [13] | Potency [14] | Potency [15] | Potency [16] | Potency [17]

CC1CCC(=O)C1=O (stereo not given)
inactive: Potency [1] | Potency [2] | Potency [3] | Potency [4] | Potency [5] | Potency [7] | Potency [18] | Potency [9] | Potency [10] | Potency [11] | Potency [12] | Potency [13] | Potency [14] | Potency [15] | Potency [16] | Potency [17]

C=C(C)C(=O)OCCOCC
inactive: Potency [1] | Potency [2] | Potency [3] | Potency [4] | Potency [5] | Potency [7] | Potency [18] | Potency [9] | Potency [10] | Potency [11] | Potency [12] | Potency [13] | Potency [14] | Potency [15] | Potency [16] | Potency [17]

CCCn1cnc2c1c(=O)n(CCCCC(C)=O)c(=O)n2C
inactive: Potency [1] | Potency [2] | Potency [3] | Potency [4] | Potency [5] | Potency [6] | Potency [8] | Potency [18] | Potency [9] | Potency [10] | Potency [11] | Potency [12] | Potency [13] | Potency [14] | Potency [15] | Potency [16] | Potency [17]

COCC(C)OC(C)=O (stereo not given)
inactive: Potency [1] | Potency [2] | Potency [3] | Potency [4] | Potency [5] | Potency [7] | Potency [18] | Potency [9] | Potency [10] | Potency [19] | Potency [11] | Potency [14] | Potency [15] | Potency [16] | Potency [17]

O=CC1CC=CCC1 (stereo not given)
inactive: Potency [1] | Potency [2] | Potency [3] | Potency [4] | Potency [5] | Potency [6] | Potency [7] | Potency [8] | Potency [9] | Potency [10] | Potency [19] | Potency [11] | Potency [12] | Potency [13] | Potency [14] | Potency [15] | Potency [16] | Potency [17]

COc1cc(Cl)ccc1Oc1ccc(Cl)cc1Cl
inactive: Potency [1] | Potency [2] | Potency [3] | Potency [4] | Potency [5] | Potency [10] | Potency [11] | Potency [12] | Potency [13] | Potency [15] | Potency [16] | Potency [17]
active: Potency [9] 52.9 µM

CCCCCCCC/C=C\CCCCCCCC(=O)OCC
inactive: Potency [1] | Potency [2] | Potency [3] | Potency [4] | Potency [5] | Potency [7] | Potency [9] | Potency [10] | Potency [11] | Potency [15] | Potency [16] | Potency [17]

C/C=C/C(=O)CC
inactive: Potency [1] | Potency [2] | Potency [3] | Potency [4] | Potency [5] | Potency [7] | Potency [9] | activation [10] 0.0391% [at 18 µM] | activity, negative = cytotoxicity [11] -6.1% [at 15 µM] | activation [12] -0.96% [at 14.9 µM] | Potency [13] | Potency [14] | Potency [15] | Potency [16] | Potency [17]

O=C(O)c1ccc(-n2nc(-c3ccccc3O)nc2-c2ccccc2O)cc1
inactive: Potency [1] | Potency [5] | Potency [11] | Potency [12] | Potency [15]
active: Potency [2] 13.3 µM | Potency [3] 18.8 µM | Potency [4] 18.8 µM | Potency [9] 29.8 µM | Potency [19] 16.9 µM [inconclusive]

COc1ccc(C(=O)N2CCN(CC(=O)N3CCOCC3)CC2)cc1
inactive: Potency [1] | Potency [2] | Potency [3] | Potency [4] | Potency [5] | Potency [18] | Potency [9] | Potency [10] | Potency [19] | Potency [11] | Potency [12] | Potency [13] | Potency [14] | Potency [15] | Potency [16] | Potency [17]
